Source: PubChem BioAssay AID1159580 (chemical genetic matrix, 2015)
The campaign covered roughly 5,500 compounds. About 2,000 (36%) were called active. Roughly 18% stayed inconclusive and do not appear here. No stated cut-off is given here; in the data, active means normalized growth mostly below about 0.91 (no sharp cut-off); inconclusive means no clear call, values can overlap the other calls; inactive means mostly above about 0.92. The list shows a part of the results.

Test: chemical genetic growth profiling, strain panel (AID 1159580);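 further: tested at 20 µM; growth read once vehicle control cultures reached saturation at 30 °C; 1 = growth at the plate median or of vehicle wells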
Details: growth OD

Measured: normalized growth

OCC(O)C(O)C(O)C(O)C(O)CO (configuration not stated)
inactive: S. cerevisiae deletion strains, locus YKL009W, strain mrt4, stronger effect = lower value 1.05 | S. cerevisiae deletion strains, locus YKL068W, stronger effect = lower value 0.98 | S. cerevisiae deletion strains, locus YKL085W, strain MDH1 (second series), stronger effect = lower value 1 | S. cerevisiae deletion strains, locus YKL085W, strain MDH1, stronger effect = lower value 1 | S. cerevisiae deletion strains, locus YKL160W, strain elf1, stronger effect = lower value 1.01 | S. cerevisiae deletion strains, locus YKL190W, strain CNB1, stronger effect = lower value 1.02 | S. cerevisiae deletion strains, locus YKR001C, strain vps1, stronger effect = lower value 1.01 | S. cerevisiae deletion strains, locus YKR026C, strain gcn3, stronger effect = lower value 1.01 | S. cerevisiae deletion strains, locus YKR091W, strain srl3, stronger effect = lower value 0.997 | S. cerevisiae deletion strains, locus YLL001W, strain dnm1, stronger effect = lower value 0.995 | S. cerevisiae deletion strains, locus YLL026W, stronger effect = lower value 0.999 | S. cerevisiae deletion strains, locus YLL041C, strain sdh2, stronger effect = lower value 0.998 | S. cerevisiae deletion strains, locus YLR027C, strain aat2, stronger effect = lower value 0.997 | S. cerevisiae deletion strains, locus YLR039C, strain RIC1, stronger effect = lower value 1.14 | S. cerevisiae deletion strains, locus YLR058C, strain SHM2, stronger effect = lower value 1 | S. cerevisiae deletion strains, locus YLR102C, strain apc9, stronger effect = lower value 0.987 | S. cerevisiae deletion strains, locus YLR113W, strain HOG1, stronger effect = lower value 0.965 | S. cerevisiae deletion strains, locus YLR221C, strain rsa3, stronger effect = lower value 1.01 | S. cerevisiae deletion strains, locus YLR258W, strain gsy2, stronger effect = lower value 1 | S. cerevisiae deletion strains, locus YLR262C, strain YPT6 (second series), stronger effect = lower value 1 | S. cerevisiae deletion strains, locus YLR268W, strain sec22, stronger effect = lower value 0.998 | S. cerevisiae deletion strains, locus YLR320W, strain mms22, stronger effect = lower value 0.985 | S. cerevisiae deletion strains, locus YLR330W, strain CHS5, stronger effect = lower value 0.992 | S. cerevisiae deletion strains, locus YLR342W, strain FKS1 (second series), stronger effect = lower value 0.998 | S. cerevisiae deletion strains, locus YLR342W, strain FKS1, stronger effect = lower value 0.993 | S. cerevisiae deletion strains, locus YLR357W, strain rsc2, stronger effect = lower value 0.974 | S. cerevisiae deletion strains, locus YLR370C, strain arc18, stronger effect = lower value 0.999 | S. cerevisiae deletion strains, locus YLR371W, strain rom2, stronger effect = lower value 1.03 | S. cerevisiae deletion strains, locus YLR384C, strain iki3, stronger effect = lower value 0.995 | S. cerevisiae deletion strains, locus YLR418C, strain cdc73, stronger effect = lower value 1 | S. cerevisiae deletion strains, locus YML016C, strain PPZ1, stronger effect = lower value 0.988 | S. cerevisiae deletion strains, locus YML032C, strain rad52, stronger effect = lower value 0.987 | S. cerevisiae deletion strains, locus YML120C, strain ndi1, stronger effect = lower value 0.988 | S. cerevisiae deletion strains, locus YML124C, strain tub3, stronger effect = lower value 0.988 | S. cerevisiae deletion strains, locus YMR058W, strain fet3, stronger effect = lower value 0.997 | S. cerevisiae deletion strains, locus YMR078C, strain ctf18, stronger effect = lower value 0.989 | S. cerevisiae deletion strains, locus YMR125W, strain sto1, stronger effect = lower value 0.973 | S. cerevisiae deletion strains, locus YMR129W, stronger effect = lower value 0.99 | S. cerevisiae deletion strains, locus YMR205C, strain PFK2, stronger effect = lower value 1 | S. cerevisiae deletion strains, locus YMR223W, strain ubp8, stronger effect = lower value 1.01 | S. cerevisiae deletion strains, locus YMR231W, strain pep5, stronger effect = lower value 0.998 | S. cerevisiae deletion strains, locus YMR307W, strain GAS1, stronger effect = lower value 1.12 | S. cerevisiae deletion strains, locus YNL067W, strain RPL9B, stronger effect = lower value 1.02 | S. cerevisiae deletion strains, locus YNL071W, strain lat1, stronger effect = lower value 1 | S. cerevisiae deletion strains, locus YNL153C, strain GIM3, stronger effect = lower value 1.03 | S. cerevisiae deletion strains, locus YNL183C, strain NPR1, stronger effect = lower value 0.932 | S. cerevisiae deletion strains, locus YNL209W, strain ssb2, stronger effect = lower value 1 | S. cerevisiae deletion strains, locus YNL233W, strain BNI4, stronger effect = lower value 1.06 | S. cerevisiae deletion strains, locus YNL248C, strain rpa49, stronger effect = lower value 0.99 | S. cerevisiae deletion strains, locus YNL250W, strain rad50, stronger effect = lower value 0.987 | S. cerevisiae deletion strains, locus YNL271C, strain bni1, stronger effect = lower value 1.01 | S. cerevisiae deletion strains, locus YNL298W, strain CLA4, stronger effect = lower value 0.99 | S. cerevisiae deletion strains, locus YNL307C, strain MCK1, stronger effect = lower value 0.992 | S. cerevisiae deletion strains, locus YNL322C, strain KRE1 (second series), stronger effect = lower value 0.999 | S. cerevisiae deletion strains, locus YNR049C, strain mso1, stronger effect = lower value 0.987 | S. cerevisiae deletion strains, locus YNR052C, strain pop2, stronger effect = lower value 1.03 | S. cerevisiae deletion strains, locus YOL006C, strain TOP1, stronger effect = lower value 1.14 | S. cerevisiae deletion strains, locus YOL012C, strain htz1 0.757 | S. cerevisiae deletion strains, locus YOL147C, strain pex11, stronger effect = lower value 0.998 | S. cerevisiae deletion strains, locus YOR001W, strain rrp6, stronger effect = lower value 1 | S. cerevisiae deletion strains, locus YOR061W, strain CKA2, stronger effect = lower value 0.984 | S. cerevisiae deletion strains, locus YOR069W, strain VPS5, stronger effect = lower value 1 | S. cerevisiae deletion strains, locus YOR070C, strain gyp1, stronger effect = lower value 0.995 | S. cerevisiae deletion strains, locus YOR080W, strain dia2, stronger effect = lower value 0.985 | S. cerevisiae deletion strains, locus YOR083W, strain WHI5, stronger effect = lower value 0.996 | S. cerevisiae deletion strains, locus YOR106W, strain vam3, stronger effect = lower value 1.01 | S. cerevisiae deletion strains, locus YOR136W, strain idh2, stronger effect = lower value 1.01 | S. cerevisiae deletion strains, locus YOR144C, strain elg1, stronger effect = lower value 0.991 | S. cerevisiae deletion strains, locus YOR184W, strain ser1, stronger effect = lower value 0.982 | S. cerevisiae deletion strains, locus YOR231W, strain MKK1, stronger effect = lower value 0.961 | S. cerevisiae deletion strains, locus YOR265W, strain rbl2, stronger effect = lower value 0.989 | S. cerevisiae deletion strains, locus YOR270C, strain vph1, stronger effect = lower value 0.994 | S. cerevisiae deletion strains, locus YOR290C, strain snf2, stronger effect = lower value 0.989 | S. cerevisiae deletion strains, locus YOR316C, strain cot1, stronger effect = lower value 0.984 | S. cerevisiae deletion strains, locus YPL051W, strain arl3, stronger effect = lower value 1 | S. cerevisiae deletion strains, locus YPL055C, strain LGE1, stronger effect = lower value 0.97 | S. cerevisiae deletion strains, locus YPL078C, strain atp4, stronger effect = lower value 0.992 | S. cerevisiae deletion strains, locus YPL106C, strain sse1, stronger effect = lower value 0.989 | S. cerevisiae deletion strains, locus YPL240C, strain hsp82, stronger effect = lower value 0.989 | S. cerevisiae deletion strains, locus YPL241C, strain CIN2, stronger effect = lower value 0.998 | S. cerevisiae deletion strains, locus YPL256C, strain CLN2, stronger effect = lower value 0.968 | S. cerevisiae deletion strains, locus YPR119W, strain clb2, stronger effect = lower value 0.997 | S. cerevisiae deletion strains, locus YPR141C, strain kar3, stronger effect = lower value 0.976 | S. cerevisiae deletion strains, locus YPR163C, strain tif3, stronger effect = lower value 1.01 | S. cerevisiae deletion strains, locus YPR167C, strain met16, stronger effect = lower value 0.993 | S. cerevisiae deletion strains, strain wtn01, stronger effect = lower value 0.997 | S. cerevisiae strains, strain wild type, stronger effect = lower value 1.03
